The source made the active and inactive calls. The rule behind the calls is not given here.
Test: inhibition of 3D7 malaria parasite growth – strain 3D7 (AID 2306);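 note: 0% = DMSO wells and 100% = chloroquine plus artemisinin control wells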
Settings: P. falciparum 3D7 erythrocytic growth, LDH absorbance, 72 h; at 2 µM; hits give high values

Growth inhibition, active:
Cc1ccccc1C1CCN(C2CCC(NC(=O)c3cc4cc(C(C)C)ccc4[nH]3)CC2)CC1 (stereo not given) 99%
CCN(CC)CCCC(C)Nc1cc(C=Cc2ccccc2Cl)nc2cc(Cl)ccc12 (stereo not given) 99%
N/C(=N\c1ncccn1)Nc1cccc(Cc2ccccc2)n1 90%
Cc1cc([N+](=O)[O-])ccc1N1CCN(CCCCNC(=O)c2ccc(NC(=O)c3ccc(Cl)cc3)cc2)CC1 92%
Cc1ccc(OCC2CCN(c3ncc(C(=O)NCCCN4CCCC4=O)cc3Cl)CC2)cc1 94%
NC1CCN(Cc2cccc(-c3ccc(-c4nc5ccccc5[nH]4)cc3)c2)C1 (stereo not given) 100%
O=C(/C=C/c1ccccc1Cl)NC1CCC(CN2CCC(c3c[nH]c4ccncc34)CC2)CC1 (stereo not given) 100%
COC(=O)c1cccc(CNCc2ccc(-c3cccc(-c4nc5c(C)cccc5[nH]4)c3)cc2)c1 102%
Cc1cccc2[nH]c(-c3cccc(-c4cccc(NC(=O)CNC(=O)c5ccc(O)cc5)c4)c3)nc12 94%
CC(=O)NCCNc1nccc(N2CCc3ncnc(Nc4ccc(OCc5cccc(F)c5)c(Cl)c4)c3C2)n1 100%
COc1ccc(-c2cccc(NC(=O)c3cccc(Cl)c3)c2)cc1CN(C)CCN(C)C 101%
O=C(NCC1Cc2cc(Oc3ccccc3)ccc2O1)c1ccc([N+](=O)[O-])o1 (stereo not given) 88%
CCCCn1c(SC(C)C)nc2c(c1=O)C1(CCCCC1)Cc1ccccc1-2 99%
CC(=O)Nc1ccc(S(=O)(=O)N2CCN(c3nc(NC4CCCC4)c4ccccc4n3)CC2)cc1 88%
Cc1ccc(O)cc1Nc1ccnc2ccc(-c3csc(CNCCN4CCOCC4)n3)cc12 101%
COc1ccc(Cc2c(C)nc3nc(N)nc(N)c3c2C)cc1 93%
Cc1cccc2[nH]c(-c3ccc(-c4ccc(NC(=O)C(C)CN(C)C)cc4)cc3)nc12 (stereo not given) 99%
COc1ccc(CNC2CCN(C)CC2)cc1-c1ccc(S(=O)(=O)NCCc2ccccn2)cc1 93%
CCCNc1ccc(-c2cc(C(N)=O)c3[nH]cc(C4CCN(S(=O)(=O)CC)CC4)c3c2)cn1 99%
COc1cc(-c2ccccc2)ccc1C(=O)Nc1ccc2c(c1)N(C)CCC2 85%
O=C(Nc1ccc2nccc(N3CCN4CCC[C@H]4C3)c2c1)c1ccc(Cl)c(Cl)c1 101%
O=C(/C=C/c1ccc(Cl)c(Cl)c1)NCCCCCCN1CCN(C(=O)Nc2cccc(Cl)c2)CC1 85%
Fc1cccc(COc2ccc(Nc3ncnc4ccc(-c5nnc(C(F)(F)F)o5)cc34)cc2Cl)c1 101%
CC(C)c1sc(N2CCN(C)CC2)nc1C(=O)Nc1cccc2c1CCCC2 98%
COc1ccc2c(NN=Cc3ccc(F)cc3)cc(C)nc2c1 101%
COc1ccc(C=NNc2cc(C)nc3ccccc23)cc1OC 91%
O=S(=O)(c1ccc(Oc2ccccc2)cc1)N(CCC(O)(C(F)(F)F)C(F)(F)F)Cc1cccc(O)c1 102%
COc1cc(CNCCCCCCNCc2cc(OC)c(OC)c3ccccc23)c2ccccc2c1OC 100%
CC(C)(C)c1ccc(OCCCON2C(N)=NC(N)=NC2(C)C)cc1 93%
Cc1cc(C(F)(F)F)n2nc(C3CCN(Cc4cc(C)c(O)c(C)c4)C3)cc2n1 (stereo not given) 98%
COc1cc2nc(N(C)CC3COc4ccccc4O3)nc(N)c2cc1OC (stereo not given) 94%
OCC1CCN(Cc2cccc(-c3ccc(-c4nc5ccc(C(F)(F)F)cc5[nH]4)s3)c2)CC1 99%
CCN(CC)CCn1c2ccccc2c2ccc(C(=O)Nc3ccc4sc(C)nc4c3)cc21 84%
O=C(Nc1ccnc(N2C[C@H]3C[C@@H]2CN3Cc2cccc(O)c2)c1)c1ccc(F)cc1 92%
COc1cc2nc(N3CCC(CNC(=O)c4ccc(-c5ccc(-c6noc(C)n6)cc5C)cc4)CC3)nc(N)c2cc1OC 100%
Cc1cc(C(F)(F)F)nn1-c1ccc(NC(=O)c2ccco2)cc1 94%
Cc1nc(-c2ccncc2)sc1C(=O)Nc1ccc(Cl)cc1C(=O)Nc1ccc(Cl)cc1 98%
CS(=O)(=O)c1ccc(CNCc2cccc(-c3ccc(-c4nc5ccc(C(F)(F)F)cc5[nH]4)cc3)c2)cc1 101%
Cn1cc(C2CCN(CCCCCNC(=O)/C=C/c3ccc(Cl)c(Cl)c3)CC2)c2cc(O)ccc21 94%
CC1CN(Cc2ccccc2)CCN1c1ccc(NC(=O)c2cccs2)cc1 (stereo not given) 96%
